Data reported in article PMC5540273 (PLoS ONE, 2017).

Legend:
Settings in all cases: concentration: 1 μM, replicates: in singlicate; n = 1
[1] = system: INSR
[2] = system: IRAK1
[3] = system: IRAK3
[4] = system: IRAK4
[5] = system: ITK
[6] = system: JAK1(JH1domain-catalytic)
[7] = system: JAK1(JH2domain-pseudokinase)
[8] = system: JAK2(JH1domain-catalytic)
[9] = system: JAK3(JH1domain-catalytic)
[10] = system: T1, JNK1
T1 construct: gene MAPK8

[11] = system: T2, JNK2
T2 construct: gene MAPK9

[12] = system: T3, JNK3
T3 construct: gene MAPK10

[13] = system: KIT-autoinhibited
[14] = system: KIT
[15] = system: LATS1
[16] = system: LATS2
[17] = system: LCK
[18] = system: LIMK1
[19] = system: LIMK2
[20] = system: T4, LKB1
T4 construct: gene STK11
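Further: KINOMEscan kinase panel screen.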

Row | SMILES | %Inh [1] | %Inh [2] | %Inh [3] | %Inh [4] | %Inh [5] | %Inh [6] | %Inh [7] | %Inh [8] | %Inh [9] | %Inh [10] | %Inh [11] | %Inh [12] | %Inh [13] | %Inh [14] | %Inh [15] | %Inh [16] | %Inh [17] | %Inh [18] | %Inh [19] | %Inh [20]
1 | Cc1cccc(-c2cc(-c3c[nH]nc3-c3ccccn3)ccn2)c1 [GW679395] | 1% | 34% | 1% | 18% | 4% | 5% | 0% | 8% | 0% | 56% | 66% | 73% | 0% | 35% | 0% | 3% | 78% | 0% | 13% | 0%
2 | Nc1ncnc2c1ncn2-c1cccc2ccccc12 [SKF-97184] | 0% | 27% | 0% | 0% | 0% | 1% | 33% | 54% | 19% | 15% | 0% | 0% | 20% | 8% | 18% | 0% | 0% | 0% | 0% | 92.8%
3 | Nc1ncnc2c1ncn2-c1cccc(F)c1 [SKF-97560] | 9% | 33% | 0% | 30% | 6% | 10% | 12% | 39% | 55% | 38% | 18% | 36% | 25% | 39% | 0% | 42% | 20% | 20% | 22% | 4%
4 | O=C(NCc1cccs1)c1cc(C(=O)c2c(Cl)cccc2Cl)c[nH]1 [GW823670] | 0% | 0% | 26% | 0% | 1% | 1% | 5% | 0% | 0% | 0% | 0% | 0% | 4% | 0% | 0% | 0% | 0% | 6% | 0% | 49%
5 | COc1ccc(CNC(=O)NC2CCN(c3ccnc(Nc4ccc(F)cc4)n3)C2)cc1 (centres unmarked) [GSK1379706] | 17% | 45% | 0% | 0% | 8% | 13% | 0% | 39% | 0% | 19% | 9% | 13% | 3% | 39% | 22% | 27% | 16% | 0% | 29% | 13%
6 | CC(C)(C)c1ccc(C(=O)Nc2cn3cc(-c4ccccc4)ccc3n2)cc1 | 0% | 17% | 12% | 13% | 12% | 12% | 42% | 0% | 0% | 13% | 0% | 0% | 0% | 92.6% | 0% | 0% | 8% | 10% | 0% | 15%
7 | COC(=O)c1c(-c2ccccc2)c2cc(C)ccc2c(=O)n1Cc1ccccc1 | 1% | 21% | 0% | 20% | 1% | 0% | 0% | 0% | 0% | 44% | 32% | 48% | 0% | 75% | 0% | 0% | 0% | 5% | 0% | 0%
8 | Cl.c1ccc(Cn2cnc3cc(Nc4ncnc5ccccc45)ccc32)cc1 [GW272142] | 0% | 26% | 0% | 15% | 7% | 4% | 0% | 0% | 0% | 13% | 7% | 0% | 4% | 0% | 0% | 0% | 25% | 0% | 4% | 0%
9 | CCc1nc(-c2cccc(C)c2)c(-c2ccncc2)s1 | 0% | 0% | 0% | 0% | 4% | 0% | 41% | 1% | 0% | 57% | 76% | 90.3% | 0% | 42% | 4% | 0% | 24% | 0% | 0% | 35%
10 | Cc1ccc(-c2ccc3c(ccc4sc5c(c43)NC[C@@H](C)N=C5N(C)C)n2)cn1 | 0% | 0% | 0% | 0% | 0% | 0% | 0% | 0% | 0% | 4% | 0% | 0% | 0% | 0% | 0% | 18% | 0% | 0% | 0% | 0%
11 | O=C1NC(=O)C(c2ccccc2)=C1Nc1cccc(O)c1 [SB-390534] | 0% | 0% | 0% | 0% | 0% | 0% | 17% | 15% | 0% | 22% | 13% | 4% | 0% | 10% | 21% | 0% | 24% | 0% | 0% | 0%
12 | Cc1cccc(-c2nc(Nc3ccc4c(cnn4C)c3)c3ccccc3n2)n1 [GW876731] | 0% | 0% | 0% | 0% | 0% | 15% | 16% | 26% | 0% | 1% | 60% | 28% | 0% | 7% | 0% | 0% | 0% | 0% | 0% | 48%
13 | Cc1nn2c(=O)cc(N3CCOCC3)nc2n1Cc1cccc(Cl)c1Cl [GSK2342769] | 0% | 75% | 16% | 16% | 14% | 10% | 0% | 6% | 0% | 10% | 15% | 5% | 0% | 10% | 0% | 0% | 5% | 0% | 0% | 0%
14 | OCCCNc1nccc(-c2c(-c3cccc(C(F)(F)F)c3)nn3cc(C(F)(F)F)ccc23)n1 [GW630813] | 0% | 29% | 0% | 2% | 0% | 14% | 0% | 0% | 0% | 0% | 13% | 15% | 13% | 2% | 0% | 0% | 0% | 0% | 12% | 16%
15 | COc1cc2ncn(-c3cc(OCc4ccncc4Br)c(C(N)=O)s3)c2cc1OC [GW854278] | 1% | 3% | 27% | 3% | 0% | 0% | 19% | 0% | 0% | 0% | 5% | 5% | 5% | 24% | 22% | 0% | 25% | 0% | 8% | 0%
16 | Nc1nc(N)c2nc(-c3ccccc3)[nH]c2n1 [SKF-12778] | 0% | 34% | 0% | 3% | 8% | 11% | 84% | 50% | 39% | 20% | 14% | 8% | 5% | 21% | 0% | 0% | 19% | 0% | 3% | 0%

Row | SMILES | %Inh [1] | %Inh [2] | %Inh [3] | %Inh [4] | %Inh [5] | %Inh [6] | %Inh [7] | %Inh [8] | %Inh [9] | %Inh [10] | %Inh [11] | %Inh [12] | %Inh [13] | %Inh [14] | %Inh [15] | %Inh [16] | %Inh [17] | %Inh [18] | %Inh [19] | %Inh [20]
17 | O=C(Nc1n[nH]c2cc(-c3ccccc3F)ccc12)C1CC1 [SB-733371] | 0% | 0% | 0% | 0% | 0% | 0% | 17% | 27% | 0% | 33% | 16% | 15% | 0% | 10% | 27% | 0% | 6% | 0% | 0% | 30%
18 | CCC(=O)c1c(-c2ccccc2)c2cc(Cl)ccc2c(=O)n1Cc1cc(S(C)(=O)=O)n(CC(F)F)n1 | 0% | 26% | 0% | 27% | 0% | 2% | 0% | 0% | 0% | 99.1% | 99.4% | 99.4% | 0% | 5% | 0% | 0% | 0% | 0% | 0% | 0%
19 | O=C(Nc1n[nH]c2nc(-c3ccccc3)c(Br)cc12)C1CC1 [SB-708998] | 7% | 0% | 0% | 6% | 1% | 0% | 0% | 18% | 0% | 29% | 0% | 0% | 9% | 31% | 0% | 0% | 23% | 19% | 12% | 0%
20 | COc1ccc(-c2cc3c(C)nc(N)nc3n([C@H]3CC[C@H](O)CC3)c2=O)cn1 | 0% | 0% | 0% | 0% | 0% | 0% | 0% | 0% | 0% | 0% | 0% | 0% | 0% | 0% | 0% | 7% | 0% | 0% | 0% | 0%
21 | O=C(NCCNc1ccnc(Nc2ccc(F)cc2)n1)Nc1ccc2c(c1)OCO2 [GSK1379882] | 7% | 16% | 7% | 0% | 9% | 12% | 3% | 100% | 0% | 22% | 10% | 3% | 0% | 34% | 0% | 17% | 0% | 0% | 0% | 25%
22 | COc1cc2ncn(-c3cc(OCCCc4ccccc4)c(C(N)=O)s3)c2cc1OC [GSK205189] | 13% | 0% | 7% | 0% | 5% | 0% | 0% | 1% | 0% | 15% | 21% | 12% | 0% | 13% | 0% | 15% | 16% | 0% | 0% | 0%
23 | COc1ccc(-c2cc3c(C)nc(N)nc3n([C@H]3CC[C@H](OCCO)CC3)c2=O)cn1 | 24% | 4% | 19% | 3% | 0% | 0% | 22% | 0% | 0% | 0% | 0% | 0% | 0% | 7% | 26% | 11% | 0% | 13% | 0% | 40%
24 | COc1cccc(C2=C(N(C)c3ccccc3)C(=O)NC2=O)c1 [SB-334865] | 0% | 42% | 20% | 24% | 16% | 13% | 0% | 0% | 0% | 30% | 14% | 0% | 0% | 0% | 3% | 0% | 16% | 0% | 0% | 0%
25 | CCS(=O)c1ccc(-c2coc3ccc(-c4nnc(C)o4)cc23)cc1 (centres unmarked) | 1% | 6% | 0% | 9% | 0% | 1% | 20% | 23% | 0% | 22% | 24% | 18% | 0% | 5% | 18% | 0% | 5% | 0% | 0% | 29%
26 | O=c1cc(N2CCOCC2)nc2n(Cc3ccc(F)c(Cl)c3)ccn12 [GSK2297099] | 23% | 10% | 0% | 16% | 1% | 19% | 0% | 100% | 0% | 21% | 8% | 5% | 0% | 9% | 4% | 0% | 0% | 7% | 6% | 0%
27 | FC(F)(F)c1ccc(-c2ncn(CCCN3CCOCC3)c2-c2ccncc2)cc1 [SB-217780] | 0% | 0% | 10% | 0% | 9% | 0% | 0% | 27% | 0% | 55% | 53% | 55% | 0% | 20% | 0% | 27% | 0% | 0% | 0% | 23%
28 | COc1cccc(C2=C(Nc3cccc(C(=O)O)c3)C(=O)NC2=O)c1 [SB-390770] | 0% | 0% | 7% | 0% | 1% | 1% | 2% | 33% | 94.7% | 22% | 24% | 17% | 0% | 0% | 0% | 0% | 37% | 0% | 10% | 0%
29 | COc1cc2ncn(-c3cc(OCc4ccncc4)c(C(N)=O)s3)c2cc1OC [GSK336313] | 1% | 8% | 0% | 0% | 4% | 6% | 0% | 0% | 0% | 0% | 12% | 1% | 0% | 18% | 0% | 8% | 30% | 2% | 18% | 0%
30 | Fc1cccc(CSc2nnc(-c3ccc4c(c3)CCO4)o2)c1 | 23% | 21% | 6% | 100% | 16% | 11% | 0% | 0% | 3% | 8% | 4% | 4% | 6% | 5% | 20% | 31% | 0% | 0% | 0% | 16%
31 | COC(=O)c1c(-c2ccccc2)c2cc(Br)ccc2c(=O)n1Cc1ccc(S(C)(=O)=O)cc1 | 13% | 19% | 32% | 18% | 30% | 19% | 0% | 6% | 0% | 97.2% | 98.8% | 98.6% | 6% | 54% | 31% | 30% | 0% | 0% | 0% | 0%
